An excerpt weighted towards active compounds, which were near 7.3% of everything screened.
VACV mCherry inh = inhibitors of vaccinia virus infection (mCherry reporter signal); Vaccinia virus mCherry reporter infection, fluorescence; Potency, µM (top dose mostly 36.5 µM), usual class: inhibitors; hit rate 0.63% among 310,000; AID 720579; calls by dose curve; tested in A549 cells; further: nearly all actives have a fitted effect of over 35% in size
Vaccinia Venus = inhibitors of vaccinia virus (Venus reporter). Vaccinia virus Venus reporter expression, fluorescence. Potency, µM (highest dose often 36.5 µM), actives largely listed as inhibitors. hit rate 0.46% among 330,000. AID 720580; calls by dose curve; tested in A549 cells; further: nearly all actives have a fitted effect of over 30% in size
FMDV inh = antivirals against foot and mouth disease virus; Potency, µM (titrated, usually from 57.9 µM), most hits filed as inhibitors; FMDV antiviral cell-based qHTS; hit rate 1.2% among 410,000; calls by dose curve; tested in HEK293T cells; further: read-out not given here; nearly all actives have a fitted effect of over 45% in size
HCV inhibitor = inhibitors of hepatitis C virus infection | AID 651820 | Potency, µM (series often up to 41.8 µM), hits mostly inhibitors | Huh7.5.1 HCVcc-Cre infection, luciferase reporter, 44 h | hit rate 3.4% among 340,000; active means well fitted inhibition curve with a large enough effect; inconclusive means small, poorly fitted or top-dose-only effect, or another doubt; inactive means no such curve, though single readings can be large or run the other way
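Infectious HCVcc-Cre (~0.5 moi) was added to cells just after compound, with cells seeded 4 h earlier at 1,000 per well. Luciferase activity after 44 h culture reported infection; substrate was incubated 15 min at room temperature before reading.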
HCMV inh = blocks human cytomegalovirus replication. AID 1259415. HFF cells, HCMV-luciferase reporter, 72 h; active compounds read low. hit rate 4.5% among 410,000. activity change, negative = inhibition, % at 57.5 µM; in the data active means activity change below about -60%; inconclusive means no clear call, values can overlap the other calls; inactive means above about -39%
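Two compound doses tested in HFFs infected with HCMV-luciferase, MOI 1 PFU/cell, 72 h at 37C. Lysate luminescence read with OneGlo; data normalized against buffer-only and 10uM Salinomycin inhibitor controls.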
Each line names hits and unclear results; the compound was inactive in the other large screens.

Cc1ccc(-c2c(CN3CCN(c4cc(Cl)ccc4C)CC3)csc2C)cc1	none (no result: HCV inhibitor)
COc1ccc(/C=c2/sc3n(c2=O)C(c2ccccc2OC)C2=C(N=3)c3ccccc3CC2)cc1O (stereo unspecified)	HCV inhibitor inconclusive, HCMV inh -64 (no result: VACV mCherry inh, Vaccinia Venus)
c1ccc2c(Nc3ccc4c(c3)OCCO4)c3c(nc2c1)CCC3	FMDV inh inconclusive, HCV inhibitor inconclusive, HCMV inh -78.8 (no result: VACV mCherry inh, Vaccinia Venus)
CCC(NC(=O)C1(C)CC1(Br)Br)c1ccc(C)cc1 (stereo unspecified)	HCMV inh -72.2 (no result: VACV mCherry inh)
O=C(NCc1ccccc1Br)C1CCCN(C(=O)N2CCOc3ccccc32)C1 (stereo unspecified)	none (no result: HCV inhibitor)
COc1ccc2sc(N(Cc3cccnc3)C(=O)C3COc4ccccc4O3)nc2c1 (stereo unspecified)	HCMV inh inconclusive (no result: HCV inhibitor)
CC(C)c1c(C(=O)N(C)Cc2cccc3ncccc23)cnn1-c1nccc(-c2ccccc2F)n1	VACV mCherry inh inconclusive, Vaccinia Venus inconclusive, FMDV inh 12.6µM (no result: HCV inhibitor, HCMV inh)
COC(=O)c1c(NC(=O)c2nc3nc(C)cc(C(F)F)n3n2)sc2c1CCC2	VACV mCherry inh inconclusive, HCV inhibitor 10µM
CN(C)CCCN(C(=O)CCS(=O)(=O)c1ccccc1)c1nc2cc3c(cc2s1)OCO3	VACV mCherry inh inconclusive, Vaccinia Venus 10µM, FMDV inh 28µM, HCV inhibitor inconclusive, HCMV inh -113
Cc1cccc(OCC(O)Cn2c(=N)n(Cc3ccccc3)c3ccccc32)c1 (stereo unspecified)	FMDV inh inconclusive, HCV inhibitor inconclusive (no result: VACV mCherry inh, Vaccinia Venus)
O=C(O)C1Cc2ccccc2N2CCCC12 (stereo unspecified)	HCMV inh -61
Cc1ccc(C)c(Nc2ncnc3onc(C)c23)c1	none (no result: HCV inhibitor)
Cc1ccccc1Cn1nc(C)c(NC(=O)c2sc3ccccc3c2Cl)c1C	Vaccinia Venus inconclusive, FMDV inh 31.6µM, HCV inhibitor 31.6µM
CC(=O)N1CCC(C(=O)N2c3ccccc3N=C(c3ccc4c(c3)OCO4)C2C(=O)Nc2c(C)cccc2C)CC1 (stereo unspecified)	VACV mCherry inh inconclusive (no result: HCV inhibitor)
CCCN(C(=O)c1cc2c(s1)-c1ccccc1SC2)c1ccccc1F	HCMV inh -68.3 (no result: HCV inhibitor)
Cc1ccc(OCc2ccc(C(=O)NN)o2)c([N+](=O)[O-])c1	none (no result: VACV mCherry inh, Vaccinia Venus)
COc1ccc(/C=C/CN2CCC(C(=O)NC(c3ccc(F)cc3)c3ccc4ccccc4n3)CC2)cc1 (stereo unspecified)	Vaccinia Venus inconclusive (no result: HCV inhibitor)
O=c1nc2n(-c3ccccc3F)c3ccccc3cc-2c(=O)[nH]1	none (no result: HCV inhibitor)
COc1ccc(N(CC(=O)Nc2cccc(C(C)=O)c2)S(=O)(=O)c2ccccc2)c(OC)c1	VACV mCherry inh inconclusive (no result: HCV inhibitor)
N#Cc1c(N2CCN(C(=O)c3ccco3)CC2)nc(-c2ccccc2)c2c1CCCC2	VACV mCherry inh inconclusive, Vaccinia Venus inconclusive, FMDV inh inconclusive, HCV inhibitor inconclusive, HCMV inh -77.8
O=C(COC(=O)C12CC3CC(CC(Br)(C3)C1)C2)NCc1ccco1	none (no result: FMDV inh, HCV inhibitor, HCMV inh)
Cc1ccc(-c2csc(NC(=O)c3cccc([N+](=O)[O-])c3)n2)cc1	FMDV inh inconclusive
N=c1n(Cc2ccc(Cl)cc2)c2ccccc2n1CC(O)COc1ccccc1 (stereo unspecified)	VACV mCherry inh 28.2µM, Vaccinia Venus inconclusive, FMDV inh inconclusive, HCV inhibitor 12.6µM, HCMV inh -102.4
Cc1cn([C@H]2C[C@H](O)[C@@H](CCC(=O)NCc3ccccc3)O2)c(=O)[nH]c1=O	VACV mCherry inh active, Vaccinia Venus inconclusive, HCV inhibitor 3.55µM
CCOC(=O)N1C/C(=C\c2ccccc2)C(=O)/C(=C/c2ccccc2)C1	VACV mCherry inh inconclusive, Vaccinia Venus inconclusive, FMDV inh 20µM, HCMV inh -101
CCC(c1nnnn1CCc1ccccc1)N(Cc1ccco1)Cc1cc2cc(C)cc(C)c2[nH]c1=O (stereo unspecified)	FMDV inh inconclusive, HCV inhibitor 10µM, HCMV inh -71 (no result: VACV mCherry inh)
COc1cccc(NC(=O)c2nn(-c3ccc(C)cc3)c(=O)n(C)c2=O)c1	none (no result: HCV inhibitor)
CC(C)Cc1nc(N2CCN(C(=O)c3ccccc3)CC2)c(C#N)c2c1CCC2	FMDV inh inconclusive, HCV inhibitor 11.2µM, HCMV inh inconclusive (no result: VACV mCherry inh, Vaccinia Venus)
Cc1cc(C(=O)NCc2nc(-c3ccccc3NC(=O)C3CCCO3)oc2C)nc(C)n1 (stereo unspecified)	none (no result: HCV inhibitor, HCMV inh)
CC(C)(C)c1ccc(C(=O)Nc2sc3c(c2C(=O)O)CCC3)cc1	HCMV inh -76
CCc1ccc(S(=O)(=O)NCc2nc(N3CCCC3)c3cccc(C)c3n2)cc1	none (no result: HCV inhibitor, HCMV inh)
CC(C)Cn1c(N)c(C(=O)NCC2CCCO2)c2nc3ccccc3nc21 (stereo unspecified)	VACV mCherry inh 10µM, Vaccinia Venus 10µM, FMDV inh inconclusive, HCV inhibitor inconclusive

Screening results deposited in PubChem by National Center for Advancing Translational Sciences (NCATS).
